{
  "source": "PubChem BioAssay (NCI)",
  "note": "Compounds without any hit were thinned out: in the full panel of roughly 83,000, 20% have a hit.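 Growth was measured after 48 h exposure to one concentration of compound in 96-well plates. Values under 10 count as active.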 Values without a mark were called inactive. Active and inactive are the calls of the source.",
  "data": [
    {"tested_on": "LOX IMVI melanoma", "test": "NCI-60 one-dose screen, 48 h (100 = growth as untreated, 0 = no growth, -100 = all killed)", "details": "10 µM unless noted", "values": [
      {"smiles": "COc1cc2c(c(OC)c1OC)CCC(c1cccc(NC(=O)c3ccc(Br)cc3)c1)O2", "note": "(stereo not given)", "growth": "90.4%"},
      {"smiles": "N#Cc1nc(-c2ccc(F)cc2)oc1S(=O)(=O)N1CCCCC1", "growth": "1.69% (active)"},
      {"smiles": "Clc1ccc(/C=N\\N=C\\c2ccc(Cl)c(Cl)c2)cc1Cl", "growth": "72.4%"},
      {"smiles": "C1CCC([PH+](C2CCCCC2)C2CCCCC2[PH+](C2CCCCC2)C2CCCCC2)CC1.[Au].[CH-]1CCCCC1C1CCCC[N-]1", "note": "(stereo not given)", "growth": "-96.5% (active)"},
      {"smiles": "Cn1c(=O)c2nc(/C=C/c3ccccc3)c(=O)[nH]c2n(C)c1=S", "growth": "101%"},
      {"smiles": "COc1ccc(/C=C(\\C#N)n2nnc3cc(Cl)ccc32)cc1", "growth": "-45.7% (active)"},
      {"smiles": "O=C(CN1C(=O)NC2NC(=O)NC21)N/N=C/c1ccccc1[N+](=O)[O-]", "note": "(stereo not given)", "growth": "102%"},
      {"smiles": "CCN(CC)CC(O)COc1c(Br)c(Br)c(Br)c2c1OC(C)(C)C2", "note": "(stereo not given)", "growth": "52.9%"},
      {"smiles": "CCCNc1nc2ccccc2c2c1S(=O)(=O)c1ccc(Cl)cc1C2=O", "growth": "4.45% (active)"},
      {"smiles": "CS(=O)(=O)Nc1cncc(-c2ccc3ncnc(Nc4cncc(Cl)c4)c3c2)c1", "growth": "79.7%"},
      {"smiles": "CN(C)c1ccc(C(=O)OCCCCCCl)cc1", "growth": "102%"},
      {"smiles": "CN(C)c1ccc(-c2c(C#N)c(N)nn2C(=O)c2ccc(NC(=O)c3ccccn3)cc2)cc1", "growth": "65.3%"},
      {"smiles": "COCCn1cc(-c2csc(-c3cn(C)c4ccc(Br)cc34)n2)c2cccnc21", "growth": "-55.1% (active)"},
      {"smiles": "CC1(C)COB(OCC(C)(C)COB2OCC(C)(C)CO2)OC1", "growth": "96%"},
      {"smiles": "Cc1c[n+](Cc2ccc3ccccc3c2)cn1Cc1ccc2ccccc2c1", "growth": "19.5%"}
    ]}
  ]
}
